High-throughput results from PubChem.
aSyn rescue: alpha-synuclein toxicity inhibition in yeast. Yeast expressing alpha-synuclein, growth rescue, BacTiter-Glo, 24 h. Potency, µM (titrated, usually from 46.1 µM), inactives show at the highest dose growth rescue (activation), most hits filed as activators. 370,000 compounds, 0.14% hits. AID 652106; also: % of control where 0% means no effect; nearly all actives have a fitted effect of over 65% in size
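Rescue of yeast growth: cells expressing toxic alpha-synuclein, induced in galactose at OD600 0.02, incubated with compound 24 h at 30 C. ATP luminescence quantified growth; inhibitors of toxicity appear as activators.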
FUS yeast rescue: suppressors of FUS proteinopathy in yeast | S. cerevisiae FUS-expressing, growth rescue, OD600, 24 h | Potency, µM (series often up to 76.6 µM), usual class: activators | 390,000 compounds, 0.24% hits;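 also: plate controls were DMSO vehicle for no effect and reference control for full effect; nearly all actives have a fitted effect of over 55% in size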
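Compound concentration series was pinned onto galactose-induced FUS-expressing yeast seeded at OD 0.005. Plates sat 24hr at 30C; absorbance at 600 nm gave growth. DMSO served as background control.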
Abeta rescue: A-beta toxicity reversal in yeast | 410,000 compounds, 0.063% hits | yeast expressing A-beta42, growth rescue, OD600, 48 h; response scale: 0% DMSO, 100% iron-clioquinol control | Potency, µM (series often up to 46.1 µM), most hits filed as activators | AID 1347071; also: nearly all actives have a fitted effect of over 55% in size
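Yeast growth medium received pinned compounds, then yeast cells expressing toxic A-beta were added; plates incubated at 30 C for 48 hr. Growth read as absorbance at 600 nm, normalized to DMSO and equimolar FeCl3 plus clioquinol controls.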
TDP-43 yeast inh: inhibitors of TDP-43 toxicity in yeast | TDP-43 expressing yeast growth rescue, BacTiter-Glo, 24 h | 410,000 compounds, 1.8% hits | Potency, µM (titrated, usually from 46.1 µM), without a hit: top-dose growth rescue (activation), most hits filed as activators; also: % of control where 0% means no effect; nearly all actives have a fitted effect of over 50% in size
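Yeast cells expressing TDP-43 under galactose induction are exposed to compounds for 24 hr at 30 deg C. BacTiter-Glo luminescence measures growth, so protective compounds score as activators.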
* hit, by the source's call; i = inactive; ? = inconclusive; · = no result shown; [ ] = another dose, or the depositor's remark. Most compounds without a hit are left out; they make up all but 2.1% or so of the library. Calls follow the shape of the dose curve; as a rule, active = well fitted curve in the direction sought with a large enough effect; inconclusive = small, poorly fitted or top-dose-only effect, or another doubt; inactive = no such curve, though single readings can be large; an effect the other way counts as inactive or inconclusive. Potency is read from the fitted curve at half-maximal effect.

SMILES	aSyn rescue	FUS yeast rescue	Abeta rescue	TDP-43 yeast inh
O=C1C=C(c2cc(Cl)cc(Cl)c2)C[C@@H](c2ccc(F)cc2)C1	1%	i	i	?
O=C(Nc1nc2c(s1)CCCC2)Oc1ccccc1	1%	i	i	1%
COc1cccc(-c2sc3ccc(OC)cc3c2C#CC(C)(C)O)c1	-21%	?	i	18µM*
Clc1ccc(CSc2nnc(-c3ccncc3)o2)c(Cl)c1	·	i	i	2.8µM*
O=C(COc1ccccc1)Nc1nnc(-c2ccccc2Cl)o1	8%	i	i	0%
COc1cccc(NS(=O)(=O)c2ccc(-c3cc(C)no3)s2)c1	·	i	i	-17%
Cc1cc(/C=N/NC(N)=S)c(C)n1-c1cccc(Cl)c1	17%	i	10µM*	2%[0.397 µM]
COc1ccc(/C(N)=N/OC(=O)Cc2ccccc2OC)cc1	-1%	i	i	20µM*
O=S(=O)(Nc1ccc(N2CCOCC2)cc1)c1c(F)cc(F)cc1Br	22µM*	i	i	?
CN(C(=O)c1oc(=O)c2ccccc2c1-c1ccccc1)c1cccc(Cl)c1	·	i	i	25µM*
COc1ccc([C@H]2CC(=O)C=C(c3ccc(OC)cc3OC)C2)cc1	12%	?	i	0%
O=C(NCCc1ccc(F)cc1)c1cc(=O)c2ccccc2o1	14%	i	i	22µM*
Fc1cccc(Cc2c(-c3ccccc3)nc3c4ccccc4ccn23)c1	-5%	i	i	14µM*
CC(=O)Oc1ccc2c(=O)oc(-c3ccccc3C)nc2c1	-1%	i	i	14µM*
COc1ccc(-c2nc(C)c(CCNC(=O)c3cc(OC)c(OC)c(OC)c3)s2)cc1OC	3%	i	i	5%
C[C@@H]1CCCCCCCCC(=O)OCCN(C(=O)OC(C)(C)C)[C@H](C)CCCCCCCCC(=O)OCCN(C(=O)OC(C)(C)C)[C@H](C)CCCCCCCCC(=O)OCCN1C(=O)OC(C)(C)C	2%	i	i	14%
CCC(C)Sc1nnc(NC(=O)c2ccco2)s1 (centres undefined)	-24%	i	i	13µM*
COc1ccc(CCNC(=O)CCCN2C(=O)c3ccccc3C2=O)cc1	1%	i	i	21%[9.22 µM]
Cc1nn(-c2ccccc2)c2c1N(CCCC(=O)NCc1ccc(N(C)C)cc1)C(=O)CS2	·	i	i	16%
O=C(CCN=C1NS(=O)(=O)c2ccccc21)Nc1ccc(Cl)cc1F	-1%	i	i	18%
S=c1[nH]c(-c2ccccc2)cn1-c1ccccc1	0%	i	13µM*	13µM*
COc1ccc(-c2nnc(SC(C)C(=O)Nc3cccc(Cl)c3)o2)cc1 (centres undefined)	14%	i	i	13µM*
CCN1C(=O)[C@H]2[C@@H](c3ccc(-c4ccccc4)cc3)N3CCCC[C@@]3(C(=O)OC)[C@H]2C1=O	2%	?	i	35µM*
CC(C)(C)c1ccc(C2=NC(C)(C)N(CC(=O)Nc3ccc(F)c(F)c3)C2=O)cc1	·	i	i	11%
CN1C(c2ccccc2)=NO[C@]1(C)c1ccccc1	-3%	i	i	7%
SMILES	aSyn rescue	FUS yeast rescue	Abeta rescue	TDP-43 yeast inh
CCOc1cccc(C(=O)N/N=C/c2coc3ccccc3c2=O)c1	1%	i	i	22µM*
COc1cc(C(=O)C(=O)N2CCC(Cc3ccccc3)CC2)cc2ccccc12	4%	i	i	15%
O=[N+]([O-])c1ccc(CN2CCN(c3ccc(Cl)cc3)CC2)o1	3%	i	i	-22%
COc1ccc(/C(O)=C2/C(=O)C(=O)N(CCCN(C)C)C2c2cccc(Cl)c2)cc1OC (centres undefined)	1%	·	i	13%
CC(C)(C)c1ccc(/C=N/Nc2ccc(C(=O)O)cc2)cc1	-33%	i	i	16µM*
O=C(Cn1nc(-c2ccc(Cl)cc2)ccc1=O)NCCc1ccccc1	2%	i	i	5%
CCCC(=O)OC12CCCN(C1)/C(=C/c1cccc(Cl)c1)C2 (centres undefined)	·	i	·	·
COC(=O)C1(C(=O)OC)C2CCCCC2N(S(=O)(=O)c2ccc(C)cc2)[C@@H]1CC(C)=O (some centres undefined)	7%	i	i	-8%
Cc1ccc(Nc2nc(CSc3nnnn3C)cs2)cc1	0%	i	i	?
CC(=O)N1CCc2c(sc(NC(=O)CSc3ccccc3)c2-c2nc3ccccc3s2)C1	4µM*	?	i	23%
COc1ccc(OC)c(CNC(=O)c2c(C)oc3ncn(CC(C)C)c(=O)c23)c1	·	i	i	?
Cc1ccccc1C(=O)c1cccn1CC(=O)NCc1cccc(Cl)c1	-10%	i	i	27%
